From PubChem BioAssay (NCI)
This is part of a sample that, as a whole, favours compounds with a hit. Of some 83,000 tested, about 20% had one in any assay.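 Percent growth is the endpoint: 0 to 100 indicates growth inhibition (40 means 60% inhibition), 0 means no net growth, and negative values indicate cell death.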 Values without a mark were called inactive. The source made the active and inactive calls.

test system: SK-OV-3 ovarian; test: NCI-60 one-dose screen, 48 h (100 = growth as untreated, 0 = no growth, -100 = all killed); conditions: 10 µM unless noted
Description: Growth inhibition of the SK-OV-3 human tumor cell line is measured as a screen for anti-cancer activity. Cells are grown in 96 well plates and exposed to the test compound for 48 hours. Compounds are tested at a single concentration, which is 10^-5 M for most compounds. The reported endpoint is percent growth (GI% or GIPRCNT), where numbers from 0 - 100% represent growth inhibition, and numbers from -100% - 0 represent cell death. For example, a value of 40 represents 60% growth inhibition. A value of 0 means no net growth occurred over the course of the experiment. A value of -40 indicates 40% of cells at the beginning of the experiment died by the end of the experiment. A value of -100 means all cells are dead at the end of the experiment.
NCI-60 Human Tumor Cell Lines Screen was performed using the standard one-dose NCI protocol, which is described in more detail at https://dtp.cancer.gov/discovery_development/nci-60/default.htm.
Compounds with GIPRCNT values below 10 were considered active. Activity score was based on GIPRCNT using the following formula: […]
Score is 0 for GIPRCNT values of 100 or above, 50 for GIPRCNT values of 0, and 100 for GIPRCNT values of -100.

| SMILES | growth |
| --- | --- |
| O=C1C(=O)N(Cc2ccc(-c3ccccc3)cc2)c2ccc(OC(F)(F)F)cc21 | 98.1% |
| Cc1ccc2c(c1)=C/C(=C\c1cc(-c3ccccc3)oc1O)C(=O)N=2 | 111% |
| C=CC[Se]C(=O)Cc1c(C)n(C(=O)c2ccc(Cl)cc2)c2ccc(OC)cc12 | -83% (active) |
| COC(=O)/C=C1/SC(=Nc2ccc(C(F)(F)F)cc2)N(CCc2c[nH]c3ccc(O)cc23)C1=O | -5.47% (active) |
| CC1OC(n2c3ccccc3c3c4c(c5c6ccccc6[nH]c5c32)C(=O)N(CCN2CCCC2)C4=O)CC(O)C1O (stereo not given) | 32.1% |
| O=S(=O)(Nc1ccc(Cl)c(C(F)(F)F)c1)c1ccc(-c2cnc(C3CC3)o2)cc1 | 0.753% (active) |
| N=C(N)c1ccc(-c2ccc(-c3ccccc3)o2)cc1 | -18.3% (active) |
| Clc1ccc2c(c1)C(c1c[nH]c3ccccc13)(c1c[nH]c3ccccc13)CCO2 | 39.6% |
| O=C(Nc1cccc(Cl)c1)Nc1cccc(Cn2c(=O)[nH]c3ccc(Oc4ncccn4)cc3c2=O)c1 | 70.7% |
| CC(=O)O[C@@H]1C[C@]2(C(C)C)O[C@@]1(C)[C@@H]1CCC(C)=C1[C@@H]2OC(=O)/C=C/c1ccccc1 | 89.3% |
| COc1ccc(Cc2cnc(NC(=O)c3cc(C)oc3C)s2)cc1 | 49.1% |
| Cc1nc2sc(C(=O)Nc3ccc(Br)cc3)c(N)c2cc1C(O)c1ccccc1 (stereo not given) | 78.3% |
| COC1=CC(c2ccc[nH]2)=N/C1=C\c1[nH]c(C)c(C)c1CCC(=O)OCc1ccccc1 | 29.5% |
| NC(Cc1ccc(O)c([N+](=O)[O-])c1)C(=O)O (stereo not given) | 115% |
| NNc1nc(-c2cccnc2)nc2c1sc(=S)n2-c1ccccc1 | 79.6% |
| COc1ccc(-c2noc(C(=O)O)c2-c2cc(OC)c(OC)c(OC)c2)cc1 | 23.5% |
| C#CCOc1ccc2ncnc(Nc3ccc(NC(=O)C=C)cc3)c2c1 | 90.6% |
| O=c1[nH]c(-c2ccccc2)nc2sc3cc(O)ccc3c12 | 97.9% |
| CCN1C(=O)N(CC)C2C1NN=c1s/c(=C\c3ccccc3F)c(=O)n12 (stereo not given) | 32.6% |
| C=C(C)[C@@H]1CCC[C@]2(COS(=O)(=O)c3ccc(C)cc3)CC[C@]3(C)[C@@H](CC[C@@H]4[C@@]5(C)CCCNC(C)(C)[C@@H]5CC[C@]43C)[C@@H]12 | 98.7% |

| SMILES | growth |
| --- | --- |
| O=c1c2ccccc2n2cnc3ccc(Cl)c1c32 | 69.8% |
| O=C(CN1C(=O)S/C(=C\c2ccccc2)C1=O)Nc1ncc(Cc2ccccc2Cl)s1 | 102% |
| Cc1cc(C(=O)O)c(C)n1-c1cccc(C(=O)O)c1 | 105% |
| O=S(=O)(NCCNc1nccc(-c2c(-c3ccc(F)c(O)c3)nc3sccn23)n1)c1ccc(O)cc1 | 53.7% |
| C=CCSc1nnc(NC(=O)CCl)s1 | 119% |
| CCN(CC)S(=O)(=O)c1ccc(S(=O)(=O)N2CCC[C@@H](C(=O)N3CCN(c4nc(C(C)C)no4)CC3)C2)cc1 | 87.3% |
| CCC1=C[C@@H]2C[C@]3(C(=O)OC)c4[nH]c5ccccc5c4CC[N@+](CC(=O)Nc4cc5c(cc4OC)N(C)[C@H]4[C@@](O)(C(=O)OC)[C@H](OC(C)=O)[C@]6(CC)C=CCN7CC[C@]54[C@@H]76)(C2)[C@H]13 | 105% |
| O=C(CN1CCCCC1)Nc1nc(-c2cc3ccccc3oc2=O)cs1 | 119% |
| Nc1nc(-c2ccc(Cl)cc2)nc2c1sc(=S)n2-c1ccccc1 | 23.4% |
| CCNCCNc1cc(C2CCCCC2)c(C#N)c2nc3ccccc3n12 | 28.2% |
| N#Cc1c(-c2ccccc2)cc(-c2ccc(Nc3nc(Nc4ccc(Cl)cc4)nc(Nc4ccc(Cl)cc4)n3)cc2)nc1N | 110% |
| O=C(Nc1ccc(OS(=O)(=O)c2ccc(F)cc2)cc1)C1CCCCCC1 | 97.5% |
| Fc1ccc(CNc2c3ccccc3nc3ccccc23)c(F)c1 | 59.8% |
| COc1ccc(C(O)c2cc3c(N)c(C(=O)Nc4cccc(Br)c4)sc3nc2C)cc1 (stereo not given) | 17.9% |
| CCOC(=O)C1=C(C)NC(=O)NC1c1c(Cl)n(CCCl)c2ccccc12 (stereo not given) | 104% |
| C=C1C(=O)O[C@H]2[C@H]1CC/C(COC(=O)C(=O)c1cn(C)c3ccc(Cl)cc13)=C\CC[C@@]1(C)O[C@@H]21 | -35.4% (active) |
| CCCCNC(=O)CC1=C(C)/C(=C/c2[nH]c(-c3ccc[nH]3)cc2OC)N=C1C | 51.7% |
| O=C(COc1ccc(-c2nc3cc(Cl)c(Cl)cc3[nH]2)cc1)N=Nc1c(O)[nH]c2ccc(Cl)cc12 | 84.5% |
| N#Cc1c(-c2ccc(Cl)cc2)c(C#N)c2c(C#N)c(N)nn2c1N | 70.5% |
| COc1ccc(Nc2nnc(-c3ccc(OC)c(OC)c3)o2)cc1 | 98% |
